GLP1R cytotox = cytotoxicity counter-screen for GLP-1 receptor inverse agonists | HEK293 cAMP-luciferase reporter cells, luminescence, 24 h | Potency, µM (doses to about 38.3 µM), inactives show at the top dose activity change, negative = inhibition, usual class: inhibitors | 0.13% of 410,000 active | AID 624418;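 note: loss of luciferase light is scored as toxicity; potency is the fitted concentration of half-maximal effect; % is set by controls: 0 for no effect and ±100 for the full control effect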
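MLSMR compounds, 24 hr on cells at 37 deg C/5% CO2; luminescence after luciferase reagent (12 min RT). Inhibition counted as the undesired cytotoxic outcome.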
GLP1R ag = activates the human GLP-1 receptor; 0.007% of 380,000 active; Potency, µM (titrated, usually from 45.6 µM), without a hit: top-dose activation, most hits filed as activators; HEK293 GLP-1R CRE-luciferase, luminescence, 4-6 h; cells express a hypersensitive GLP-1R form; note: potency is the fitted concentration of half-maximal effect; % of control where 0% means no effect
GLP-1R inv ag = inverse agonists of human GLP-1 receptor; 1.6% of 410,000 active; Potency, µM (doses to about 38.3 µM), inactives show at the highest dose activity change, negative = inhibition, actives largely listed as inhibitors; HEK293 GLP-1R CRE-luciferase, luminescence, 24 h; GLP-1R form is constitutively active; P43220; note: potency is the fitted concentration of half-maximal effect; % is set by controls: 0 for no effect and ±100 for the full control effect; nearly all actives have a fitted effect of over 55% in size
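qHTS in 1536-well format: reporter HEK293 cells expressing constitutive GLP-1R activity in DMEM + 10% Nu serum, 24 hr with compounds at 37 deg C, luminescence read after 12 min with detection reagent.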
ClpP mod = qHTS Assay for Activators of ClpP. purified B. subtilis ClpP, FRET peptide cleavage, 20 min. Potency, µM (top dose mostly 57.5 µM), for inactives: at the highest dose activity change, negative = active. 1.9% of 340,000 active. ATP-dependent Clp protease proteolytic subunit (Bacillus subtilis (strain 168)), P80244; active = well fitted falling curve with a large enough effect; inconclusive = small, poorly fitted or top-dose-only effect; inactive = no such curve, though single readings can be large or run the other way; note: potency is the fitted concentration of half-maximal effect; the source files actives as falling curves though it sought activators and does not explain the sign; nearly all actives have a fitted effect of over 65% in size
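Buffer: 100 mM Tris/HCl pH8, 100 mM KCl, 0.05% low protease BSA, 2.5% glycerol, 0.01% Tween-20. ClpP 10 microg/mL final; 20 min RT; delta FRET normalized to ADEP and DMSO controls.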
D3 ag = D3 dopamine receptor (human) agonism; D3R DiscoveRx beta-arrestin cells, luminescence, 90 min; max activation, %; 0.58% of 410,000 active; in the data active = max activation above about 30%; note: 0% is about no effect
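Agonist mode: compounds and dopamine controls were applied to plated cells for 90 min at 37 degrees C after an overnight attachment at 1500 cells/well. Luminescent read-out followed 30 - 60 minutes at room temperature with DiscoveRx detection reagent.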
D3 antag = D3 dopamine receptor (human) antagonism; P35462; D3R cells, DiscoveRx beta-arrestin luminescence, antagonist mode; hits give low values; max response, negative = inhibition, %; 2.5% of 360,000 active; AID 652054; in the data active = max response below about -50%; inconclusive = no clear call, values can overlap the other calls; note: % is set by controls: 0 for no effect and ±100 for the full control effect
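Cells expressing the human receptor were seeded at 1500 cells/well, incubated overnight at 37 degrees C in 5% CO2, then exposed to library compounds with dopamine controls for 90 minutes at 37 degrees C before luminescent detection.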
An asterisk follows results filed as active; ? = inconclusive; . = no result given; ! = not active in a repeat; [ ] = another dose, or the depositor's remark. The list is not random: actives were taken first. Their share in the collection is about 5.7%. Unless noted, calls come from the whole dose curve; as a rule, active = well fitted curve in the direction sought with a large enough effect; inconclusive = small, poorly fitted or top-dose-only effect, or another doubt; inactive = no such curve, though single readings can be large; an effect the other way counts as inactive or inconclusive.

SMILES	GLP1R cytotox	GLP1R ag	GLP-1R inv ag	ClpP mod	D3 ag	D3 antag
CC1=CC(C)(C)Nc2ccccc21	-5%	-3%	3%	28µM*!	11	14
Cc1nnc(SCC(=O)Nc2cccc(S(=O)(=O)N(C)c3ccccc3)c2)s1	-2%	-30%	-29%	1%	34*	41
N#Cc1ccccc1S(=O)(=O)N1CCCC(c2nc3c(nnn3Cc3cccc(Cl)c3)c(=O)[nH]2)C1 (stereo not drawn)	-3%	.	6%	-1%	-10	.
O=C1CN(C(=S)Nc2ccccc2Cl)CCN1	3%	2%	-5%	-2%	45*	5
O=C1[C@H]2[C@@H](c3ccc(Cl)cc3)N3C(=O)N(c4cccc(F)c4)C(=O)[C@@]3(Cc3ccc(Cl)cc3)[C@H]2C(=O)N1C1CCCCC1	10%	-6%	15%	-3%	-8	-17
Cc1cn2c(=O)cc(COC(=O)COc3ccccc3C)nc2s1	8%	.	2%	-6%	0	.
COC(=O)c1[nH]c2ccc(C)cc2c1NC(=O)NC1CCCCC1	-13%	8%	-29%	?	2	26
Cc1c(C(=O)NCc2ccccc2C(F)(F)F)sc(=O)n1Cc1ccc2c(c1)OCO2	-1%	13%	?	-2%	0	-11
COc1ccc(S(=O)(=O)N2CCN(C(=S)Nc3ccc(S(N)(=O)=O)cc3)CC2)cc1	-1%	-12%	-21%	18µM*	3	-3
O=C(Oc1cccc2cccnc12)c1ccc(Br)o1	-26%	5%	-13%	-2%	8	-21
CCCCC(=O)NC(c1ccc([N+](=O)[O-])cc1)c1c(O)ccc2ccccc12 (stereo not drawn)	-11%[1.53 µM]	-37%	?	-1%	-20	-52*
COCc1nnc(NC(=O)c2ccc(S(=O)(=O)N(C)c3ccccc3)cc2)o1	-28%	-4%	?	1%	-13	-56*
COC(=O)N1C2CCCCC2=NN(c2ccccc2)N1C(=O)OC (stereo not drawn)	?	0%	?	-3%	-8	-20
Cc1ccc(-c2[nH]c(-c3ccc(Cl)cc3)nc2SCC(=O)NCC2CCCO2)cc1 (stereo not drawn)	5%	0%	?	4%	-11	-15
COc1ccc(-c2sc3ccc(OC)cc3c2C#CCCO)cc1	9%	?	-15%	4%	12	26
COc1cc2[nH]c3c(=O)n(CCN(C(C)C)C(C)C)cnc3c2cc1OC	?	-1%	?	28µM*	-1	-16
CC(C)c1cc(C(=O)NNC(=S)NC2CCCCC2)cs1	-1%	-3%	?	-2%	-20	-53*
CCOc1ccc(-c2nonc2NC(=O)COc2ccccc2)cc1	-5%	.	12%	-2%	-1	.
CCc1c(C)sc2c1CCN(Cc1ccccc1)C2c1ccccc1 (stereo not drawn)	0%	.	?	-16%	-1	.
CC(=O)CC1(O)C(=O)Nc2ccccc21 (stereo not drawn)	-27%	-3%	6%	-2%	1	15
CCc1nc2c(OCCC3CCCCC3)cccn2c1N(C)C(=O)c1ccccc1F	-3%	5%	?	-7%	-19	-57*
CCOC(=O)c1c(C)[nH]c(C)c1S(=O)(=O)N(C)CC(=O)Nc1ccc(OC)cc1	-7%	.	-1%	1%	1	.
O=C(C1=COCCO1)N1CCN(S(=O)(=O)c2cccc(Cl)c2Cl)CC1	-6%	10%	?	-3%	-6	-13
CC1=NOC(=O)/C1=C\c1ccc(-c2cc(Cl)ccc2Cl)o1	5%	-1%	0%	-2%	-6	-63*
CC(C)(C)NC(=O)Nc1ccc2nccnc2c1	92%	-5%	-3%	20µM*	3	-3
SMILES	GLP1R cytotox	GLP1R ag	GLP-1R inv ag	ClpP mod	D3 ag	D3 antag
COc1cccc(OC(C)c2ccnc3nc(/N=C/N(C)C)nn23)c1 (stereo not drawn)	-5%	7%	1%	32µM*	-1	-13
COc1ccc(NC(=O)C2CCCN(C(=O)c3cnn(-c4ccccc4)c3-n3cccc3)C2)cc1 (stereo not drawn)	-4%	.	?	-2%	4	.
COC(=O)c1nc(NC(=O)c2ccccc2Cl)n[nH]1	-8%	6%	-1%	2%	6	-60*
Cc1ccnc(NC(=O)c2ccc(OCC3CCCO3)cc2)c1 (stereo not drawn)	-13%	-5%	5.6µM*	.	-2	-7
CCCN(CCC)c1ccc(/C=C/c2sc3ccccc3[n+]2CCCCI)cc1	.	.	.	2%	.	.
COc1cc(C2C(C(=O)c3ccc(C)o3)=C(O)C(=O)N2c2cc(C)on2)cc(Br)c1O (stereo not drawn)	-23%	-17%	-19%	-1%	0	-57*
Cc1nc2sc(C(N)=O)c(N)c2c2c1CCCC2	17%	-6%	1.1µM*	.	3	9
COc1ccccc1OCCNC(=O)c1cc(C2CC2)nc2c1cnn2C(C)C	-15%	-2%	2%	-19%	10	42
CCCCSCCCNC(=O)c1cn(CC)c2ccc(S(=O)(=O)N3CCCCCC3)cc2c1=O	-6%	0%	2%	1%	-3	.
CN(C(=O)c1cnc(N2CCN(c3ncccn3)CC2)c2ccccc12)c1ccc(Cl)cc1	-5%	0%	2%	0%	-5	-6
CCN1CCN(C(=O)Cn2c(-c3cccs3)cc3cc(Cl)ccc32)CC1	-3%	.	?	32µM*	6	.
CCc1nc2c(OCC(=O)c3ccc(Cl)cc3Cl)cccn2c1N(C)C(=O)COc1ccccc1	0%	3%	?	0%	3	-18

Screens from PubChem BioAssay.
